Measurements published in PubChem BioAssay (NCATS).
Several values for one entry are separate records, joined by “and”; a condition that tells them apart may be missing. Equal values may be shown once. Inconclusive results are not listed. Activity calls are given as the source filed them. Unless noted, calls come from the whole dose curve; as a rule, active = well fitted curve in the direction sought with a large enough effect; inconclusive = small, poorly fitted or top-dose-only effect, or another doubt; inactive = no such curve, though single readings can be large; an effect the other way counts as inactive or inconclusive.

How the values were obtained:
C33A = assay: Primary qHTS to identify gynecologic anti-cancer compounds using libraries of approved drugs and bioactive compounds (AID 1345084); settings: Gynecologic cancer cell panel viability, ATPlite luminescence, 48 h; series mostly up to 57.5 µM; note: % is set by controls: 0 for no effect and ±100 for the full control effect; nearly all actives have a fitted effect of over 55% in size
Procedure, shortened: (§1)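 Cells, 1,000 per well, were allowed to settle for 16 h at 37 C before compound addition. Five concentrations were tested for 48 h, and viability was read by ATPlite luminescence after 15 min at room temperature.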

CAOV3 = assay: as above; settings: Gynecologic cancer cell panel viability, ATPlite luminescence, 48 h; series mostly up to 57.5 µM
Procedure, shortened: as §1

CASKI = assay: as above; settings: Gynecologic cancer cell panel viability, ATPlite luminescence, 48 h; series mostly up to 57.5 µM
Procedure, shortened: as §1

Es-2 = assay: as above; settings: Gynecologic cancer cell panel viability, ATPlite luminescence, 48 h; series mostly up to 57.5 µM
Procedure, shortened: as §1

HeLa = assay: as above; settings: Gynecologic cancer cell panel viability, ATPlite luminescence, 48 h; series mostly up to 57.5 µM
Procedure, shortened: as §1

Hek293T = assay: as above; settings: Gynecologic cancer cell panel viability, ATPlite luminescence, 48 h, control line for the selectivity index; series mostly up to 57.5 µM
Procedure, shortened: as §1

JEG-3 = assay: as above; settings: Gynecologic cancer cell panel viability, ATPlite luminescence, 48 h; series mostly up to 57.5 µM
Procedure, shortened: as §1

OV90 = assay: as above; settings: Gynecologic cancer cell panel viability, ATPlite luminescence, 48 h; series mostly up to 57.5 µM
Procedure, shortened: as §1

SKOV3 = assay: as above; settings: Gynecologic cancer cell panel viability, ATPlite luminescence, 48 h; series mostly up to 57.5 µM
Procedure, shortened: as §1

Tov-21-G = assay: as above; settings: Gynecologic cancer cell panel viability, ATPlite luminescence, 48 h; series mostly up to 57.5 µM
Procedure, shortened: as §1

Tov112D = assay: as above; settings: Gynecologic cancer cell panel viability, ATPlite luminescence, 48 h; series mostly up to 57.5 µM
Procedure, shortened: as §1

[1] = Drug repurposing screens with cells derived from glioblastoma tumor samples (AID 1345199); settings: GBM patient neurospheres viability, ATP luminescence, 48 h; note: nearly all actives have a fitted effect of over 40% in size; note: potency is the fitted concentration of half-maximal effect; for activity, negative = cell killing: % is set by controls: 0 for no effect and ±100 for the full control effect
Procedure, shortened: (§2)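 Four patient lines of CD133+ GBM neurospheres were screened at several concentrations; hits were retested in those lines plus three slower-growing GBM lines, using 48-hour treatment and ATP-based viability.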

astro = assay: as above; settings: viability, ATP luminescence, 48 h; series mostly up to 45.9 µM
Procedure, shortened: as §2

[2] = target: Nuclear receptor subfamily 1 group I member 2 (Rattus norvegicus) (UniProt Q9R1A7); assay: qHTS assay for small molecule activators of the rat pregnane X receptor (rPXR) signaling pathway (AID 651751; call rule not given here; note: 0% is about no effect); settings: rPXR reporter cells, luciferase (One-Glo), 24 h
Nuclear receptor subfamily 1 group I member 2 (Rattus norvegicus), sequence (Q9R1A7 whole entry, looked up): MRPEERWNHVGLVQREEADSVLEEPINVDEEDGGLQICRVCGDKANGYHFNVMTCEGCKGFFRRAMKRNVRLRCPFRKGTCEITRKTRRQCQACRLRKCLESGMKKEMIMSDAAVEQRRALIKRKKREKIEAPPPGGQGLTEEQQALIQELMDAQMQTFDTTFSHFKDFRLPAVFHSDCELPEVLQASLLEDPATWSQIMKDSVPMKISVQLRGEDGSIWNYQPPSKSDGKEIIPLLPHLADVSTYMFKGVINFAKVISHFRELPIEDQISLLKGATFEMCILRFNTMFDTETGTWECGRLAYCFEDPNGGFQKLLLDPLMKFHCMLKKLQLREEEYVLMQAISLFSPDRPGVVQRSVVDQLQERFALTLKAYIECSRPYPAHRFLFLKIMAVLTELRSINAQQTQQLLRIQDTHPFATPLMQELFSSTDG

[3] = qHTS assay for small molecule activators of the human pregnane X receptor (PXR) signaling pathway (AID 720659; call rule not given here; note: 0% is about no effect)
PA-1 = assay: Primary qHTS to identify gynecologic anti-cancer compounds using libraries of approved drugs and bioactive compounds (AID 1345084); settings: Gynecologic cancer cell panel viability, ATPlite luminescence, 48 h; series mostly up to 57.5 µM; note: % is set by controls: 0 for no effect and ±100 for the full control effect; nearly all actives have a fitted effect of over 55% in size
Procedure, shortened: as §1

[4] = at 45.9 µM (top of the series), tumour line B
[5] = at 45.9 µM (top of the series), tumour line D
[6] = at 46 µM (top of the series), tumour line A

COP(=S)(OC)Oc1ccc(SC)c(C)c1
inactive: Potency (C33A) | outcome (CAOV3) | outcome (CASKI) | Potency (Es-2) | Potency (HeLa) | outcome (Hek293T) | outcome (JEG-3) | Potency (OV90) | outcome (SKOV3) | Potency (Tov-21-G) | Potency (Tov112D) | activity, negative = cell killing [1, 4] -12.6% | activity, negative = cell killing [1, 5] -10.9% | activity, negative = cell killing [1, 6] -25.3% | Potency (astro) | max response [2] -3.65% and 2.94% | outcome [3]

O=C(CCCN1CCC2(CC1)C(=O)NCN2c1ccccc1)c1ccc(F)cc1
active: Potency ([1]; tumour line A) 2.24 µM | Potency ([1]; tumour line D) 12.6 µM
inactive: Potency (C33A) | outcome (CAOV3) | outcome (CASKI) | Potency (Es-2) | Potency (HeLa) | outcome (Hek293T) | outcome (JEG-3) | Potency (PA-1) | outcome (SKOV3) | Potency (Tov-21-G) | Potency (Tov112D) | Potency (astro)

NC(=O)CS(=O)C(c1ccccc1)c1ccccc1 (stereo not given)
inactive: Potency (C33A) | outcome (CAOV3) | outcome (CASKI) | Potency (Es-2) | Potency (HeLa) | outcome (Hek293T) | outcome (JEG-3) | Potency (PA-1) | outcome (SKOV3) | Potency (Tov-21-G) | Potency (Tov112D) | activity, negative = cell killing [1, 4] -12.2% | activity, negative = cell killing [1, 5] -18.4% | activity, negative = cell killing [1, 6] -9.02% | Potency (astro)

NNc1ccccc1
inactive: Potency (C33A) | outcome (CAOV3) | outcome (CASKI) | Potency (Es-2) | Potency (HeLa) | outcome (Hek293T) | outcome (JEG-3) | Potency (OV90) | Potency (PA-1) | Potency (Tov-21-G) | Potency (Tov112D) | activity, negative = cell killing [1, 4] -3.46% | activity, negative = cell killing [1, 5] -1.72% | activity, negative = cell killing [1, 6] -20.5% | activity, negative = cell killing ([1]; at 46.1 µM (top of the series), tumour line C) 11.9% | Potency (astro)

O=C(O)CCCc1ccc(N(CCCl)CCCl)cc1
inactive: Potency (C33A) | outcome (CAOV3) | outcome (CASKI) | Potency (Es-2) | Potency (HeLa) | outcome (Hek293T) | outcome (JEG-3) | Potency (OV90) | Potency (PA-1) | outcome (SKOV3) | Potency (Tov-21-G) | Potency (Tov112D) | activity, negative = cell killing [1, 4] -11.3% | activity, negative = cell killing [1, 5] -13.2% | Potency (astro) | max response [2] 4.32% and -0.624% | outcome [3]

CCCN(CCC)C(=O)Cc1c(-c2ccc(Cl)cc2)nc2ccc(Cl)cn12
inactive: Potency (C33A) | outcome (CAOV3) | outcome (CASKI) | Potency (Es-2) | Potency (HeLa) | outcome (Hek293T) | outcome (JEG-3) | outcome (SKOV3) | Potency (Tov-21-G) | Potency (Tov112D) | activity, negative = cell killing [1, 4] -4.08%
active: Potency ([1]; tumour line A) 10 µM

NC(=O)c1cc([N+](=O)[O-])cc([N+](=O)[O-])c1
inactive: Potency (C33A) | outcome (CAOV3) | outcome (CASKI) | Potency (Es-2) | Potency (HeLa) | outcome (Hek293T) | Potency (OV90) | Potency (PA-1) | outcome (SKOV3) | Potency (Tov-21-G) | Potency (Tov112D) | activity, negative = cell killing [1, 4] -14% | activity, negative = cell killing [1, 5] -22.7%

Clc1cccc(SC2CCNCC2)n1
inactive: Potency (C33A) | outcome (CAOV3) | outcome (CASKI) | Potency (Es-2) | Potency (HeLa) | outcome (Hek293T) | outcome (JEG-3) | Potency (OV90) | Potency (PA-1) | outcome (SKOV3) | Potency (Tov-21-G) | Potency (Tov112D)
active: Potency (astro) 35.5 µM

CN1CCC(O)(c2ccc(F)cc2)C(C(=O)c2ccc(F)cc2)C1 (stereo not given)
active: Potency ([1]; tumour line A) 12.6 µM | Potency ([1]; tumour line B) 28.2 µM
inactive: Potency (C33A) | outcome (CAOV3) | outcome (CASKI) | Potency (Es-2) | Potency (HeLa) | outcome (Hek293T) | outcome (JEG-3) | Potency (OV90) | Potency (PA-1) | outcome (SKOV3) | Potency (Tov-21-G) | Potency (Tov112D) | Potency (astro)

Nc1ccc([As](=O)(O)O)cc1
inactive: Potency (C33A) | outcome (CAOV3) | outcome (CASKI) | Potency (Es-2) | Potency (HeLa) | outcome (Hek293T) | outcome (JEG-3) | Potency (OV90) | Potency (PA-1) | Potency (Tov-21-G) | Potency (Tov112D) | activity, negative = cell killing [1, 4] -5.35% | activity, negative = cell killing [1, 5] -5.12% | activity, negative = cell killing [1, 6] -21.8% | Potency (astro) | max response [2] 3.51% | outcome [3]

NCCc1ccc(O)cc1
inactive: Potency (C33A) | outcome (CAOV3) | outcome (CASKI) | Potency (Es-2) | Potency (HeLa) | outcome (Hek293T) | outcome (JEG-3) | Potency (OV90) | Potency (PA-1) | outcome (SKOV3) | Potency (Tov-21-G) | Potency (Tov112D) | activity, negative = cell killing [1, 4] -7.62% | activity, negative = cell killing [1, 5] 3.08% | activity, negative = cell killing [1, 6] -19.3% | Potency (astro) | max response [2] 0.0715% | outcome [3]

C[C@H](N)C(=O)c1ccccc1
inactive: Potency (C33A) | outcome (CAOV3) | outcome (CASKI) | Potency (Es-2) | outcome (Hek293T) | outcome (JEG-3) | Potency (PA-1) | outcome (SKOV3) | Potency (Tov-21-G) | Potency (Tov112D) | activity, negative = cell killing [1, 4] -11.6% | activity, negative = cell killing [1, 5] -9.76% | activity, negative = cell killing ([1]; at 108 µM (top of the series), tumour line B) -16.2% | activity, negative = cell killing ([1]; at 108 µM (top of the series), tumour line D) -20.3% | Potency (astro)

Oc1ccc(Cl)cc1
inactive: Potency (C33A) | outcome (CAOV3) | outcome (CASKI) | Potency (Es-2) | Potency (HeLa) | outcome (Hek293T) | outcome (JEG-3) | Potency (OV90) | Potency (PA-1) | Potency (Tov-21-G) | Potency (Tov112D) | activity, negative = cell killing [1, 4] -7.37% | activity, negative = cell killing [1, 5] -24.9% | activity, negative = cell killing [1, 6] -26.5% | Potency (astro) | max response [2] 5.25% | outcome [3]

CCN(CCO)CCn1c(Cc2ccccc2)nc2c1c(=O)n(C)c(=O)n2C
inactive: Potency (C33A) | outcome (CAOV3) | outcome (CASKI) | Potency (Es-2) | Potency (HeLa) | outcome (Hek293T) | outcome (JEG-3) | Potency (PA-1) | Potency (Tov-21-G) | Potency (Tov112D) | activity, negative = cell killing [1, 4] -6.5% | activity, negative = cell killing [1, 5] -3.15%

C[C@H]1[C@@H]2Cc3ccc(O)cc3[C@@]1(C)CCN2C
inactive: Potency (C33A) | outcome (CAOV3) | outcome (CASKI) | Potency (Es-2) | Potency (HeLa) | outcome (Hek293T) | outcome (JEG-3) | Potency (PA-1) | outcome (SKOV3) | Potency (Tov-21-G) | Potency (Tov112D) | activity, negative = cell killing ([1]; at 231 µM (top of the series), tumour line B) -0.237% | activity, negative = cell killing ([1]; at 231 µM (top of the series), tumour line D) -19.7%
active: Potency ([1]; tumour line A) 112 µM
